CYP2C19 act – human CYP2C19 activators, primary screen, biochemical, luminescence | Cytochrome P450 2C19 (Homo sapiens), P33261 | recombinant CYP2C19, luciferin-H EGE luminescence; hits give high values; 0 = fully inhibited enzyme, 1 = untreated enzyme | activation factor at 5 µM | 96,000 tested, under 10 active | AID 1025, 2008;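 active = activation factor of at least 2 at 5 µM in the primary screen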;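 also: 0 = wells with 2.5 mM tranylcypromine and 1 = vehicle-only wells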
Cav3 T inh – Cav3.2 calcium influx blockers – cell-based, Fluo-4 calcium fluorescence, FDSS, MLSMR library, primary screen; Cav3.2-expressing cells; hits give low values; hit rate 4% among 100,000; B-score at 10 µM; Voltage-dependent T-type calcium channel subunit alpha-1H (Homo sapiens), O95180;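 active = single-dose well whose peak fluorescence ratio is a statistical outlier from its plate by either plate-standardised score or position-corrected B-score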
Target sequence (O95180 whole entry, looked up): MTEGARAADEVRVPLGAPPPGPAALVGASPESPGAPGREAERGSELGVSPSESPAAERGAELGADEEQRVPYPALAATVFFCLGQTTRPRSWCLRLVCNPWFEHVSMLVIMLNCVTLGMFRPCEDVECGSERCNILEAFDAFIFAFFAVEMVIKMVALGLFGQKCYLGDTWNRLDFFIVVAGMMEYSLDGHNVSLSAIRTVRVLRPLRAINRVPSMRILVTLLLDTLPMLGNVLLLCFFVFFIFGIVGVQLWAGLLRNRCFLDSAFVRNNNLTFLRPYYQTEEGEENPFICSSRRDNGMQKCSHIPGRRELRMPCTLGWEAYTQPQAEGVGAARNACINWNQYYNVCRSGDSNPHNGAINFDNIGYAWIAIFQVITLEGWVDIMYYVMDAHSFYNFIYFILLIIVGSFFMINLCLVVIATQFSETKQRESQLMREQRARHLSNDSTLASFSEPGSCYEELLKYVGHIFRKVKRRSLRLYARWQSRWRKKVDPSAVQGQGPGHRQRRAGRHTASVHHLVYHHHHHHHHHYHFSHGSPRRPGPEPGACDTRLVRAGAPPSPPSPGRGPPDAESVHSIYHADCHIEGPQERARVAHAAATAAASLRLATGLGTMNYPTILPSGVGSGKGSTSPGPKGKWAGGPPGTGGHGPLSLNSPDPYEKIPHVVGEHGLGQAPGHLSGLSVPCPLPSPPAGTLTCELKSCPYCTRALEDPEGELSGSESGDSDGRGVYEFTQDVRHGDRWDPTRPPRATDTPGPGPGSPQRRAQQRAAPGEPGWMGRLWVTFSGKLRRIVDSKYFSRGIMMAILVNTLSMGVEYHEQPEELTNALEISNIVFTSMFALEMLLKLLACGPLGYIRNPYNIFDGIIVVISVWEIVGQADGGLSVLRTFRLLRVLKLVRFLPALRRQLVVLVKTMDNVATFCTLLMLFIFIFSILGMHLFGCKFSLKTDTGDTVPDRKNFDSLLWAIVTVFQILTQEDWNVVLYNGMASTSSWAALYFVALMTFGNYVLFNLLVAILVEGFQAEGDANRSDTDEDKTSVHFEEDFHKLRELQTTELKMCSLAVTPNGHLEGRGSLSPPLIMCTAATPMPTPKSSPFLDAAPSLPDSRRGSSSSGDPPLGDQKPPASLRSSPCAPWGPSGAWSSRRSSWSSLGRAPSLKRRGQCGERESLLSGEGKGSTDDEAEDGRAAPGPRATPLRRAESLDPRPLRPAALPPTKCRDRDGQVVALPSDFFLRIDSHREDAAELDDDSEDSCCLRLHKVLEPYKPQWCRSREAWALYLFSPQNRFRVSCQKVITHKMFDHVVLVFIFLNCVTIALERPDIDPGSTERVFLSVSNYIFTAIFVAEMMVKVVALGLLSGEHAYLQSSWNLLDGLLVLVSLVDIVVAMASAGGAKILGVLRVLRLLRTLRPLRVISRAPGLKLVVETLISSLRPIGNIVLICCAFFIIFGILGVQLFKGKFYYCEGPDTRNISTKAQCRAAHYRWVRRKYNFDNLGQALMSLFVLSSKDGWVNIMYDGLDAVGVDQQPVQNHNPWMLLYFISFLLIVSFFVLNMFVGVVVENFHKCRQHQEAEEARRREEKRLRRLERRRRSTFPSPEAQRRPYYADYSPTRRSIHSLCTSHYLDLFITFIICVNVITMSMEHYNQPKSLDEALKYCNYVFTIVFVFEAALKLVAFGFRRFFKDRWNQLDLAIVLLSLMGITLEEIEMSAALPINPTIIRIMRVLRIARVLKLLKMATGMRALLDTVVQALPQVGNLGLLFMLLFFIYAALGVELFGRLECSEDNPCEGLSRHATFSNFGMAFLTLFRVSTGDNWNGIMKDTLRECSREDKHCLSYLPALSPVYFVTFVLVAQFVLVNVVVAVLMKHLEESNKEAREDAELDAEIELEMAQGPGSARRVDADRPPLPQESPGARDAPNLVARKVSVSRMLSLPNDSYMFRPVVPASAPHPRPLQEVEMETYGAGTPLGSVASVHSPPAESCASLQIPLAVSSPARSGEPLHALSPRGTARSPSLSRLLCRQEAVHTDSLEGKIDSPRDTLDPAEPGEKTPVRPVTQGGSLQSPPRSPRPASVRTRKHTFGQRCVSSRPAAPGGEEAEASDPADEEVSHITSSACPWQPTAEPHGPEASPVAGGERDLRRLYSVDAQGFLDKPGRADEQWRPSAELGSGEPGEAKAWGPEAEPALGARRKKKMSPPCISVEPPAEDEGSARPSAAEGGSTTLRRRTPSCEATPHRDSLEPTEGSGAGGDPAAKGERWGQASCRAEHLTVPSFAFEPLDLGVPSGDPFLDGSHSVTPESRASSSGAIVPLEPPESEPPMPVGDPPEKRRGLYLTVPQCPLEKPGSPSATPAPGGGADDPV
CYP2C9 inhib – blockers of cytochrome P450 2C9 activity – biochemical, luminescence, ADME assay, primary screen. P11712. CYP2C9 Supersomes, luciferin-H conversion. AID 777, 2007. inhibition, % at 5 µM. hit rate 20% among 96,000;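 active = blocking of liver enzyme CYP2C9 beyond about 50% at 5 µM, limit read from the data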
CYP2C9 activ – human CYP2C9 activators, primary screen, biochemical, luminescence | AID 1024, 2008 | hit rate 1.4% among 96,000 | recombinant CYP2C9, luciferin-H conversion; hits give high values; factor 1 = untreated enzyme, 0 = blocked | activation factor at 5 µM | Cytochrome P450 2C9 (Homo sapiens), P11712;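 active = activation factor of 2 or more for CYP2C9 at a 5 µM dose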;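 also: 0 = sulfaphenazole-blocked wells and 1 = vehicle-only wells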
CYP2C19 inhib – blockers of cytochrome P450 2C19 activity – biochemical, luminescence, ADME assay, primary screen; CYP2C19 Supersomes, luciferin-H EGE luminescence, 30 min; inhibition, % at 5 µM; hit rate 21% among 96,000; AID 778, 2007;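 active = CYP2C19 inhibition above a set limit at 5 µM in the primary screen, cut at about 50% in these data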;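 also: plate controls were negative control wells for no effect and 2.5 mM tranylcypromine positive control for full effect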
* = called active by the depositor; · = not tested or not shown. Only some compounds are listed: those with a hit (about 27% of all), similar ones and a draw of the others.

SMILES	CYP2C19 act	Cav3 T inh	CYP2C9 inhib	CYP2C9 activ	CYP2C19 inhib
CCC(C)(C)NC(=O)C(c1ccncc1)N(Cc1ccc(C)cc1)C(=O)c1csnn1 (stereo not drawn)	·	0.67	·	·	·
CCOC(=O)N1CCN(S(=O)(=O)c2cc(OCC)ccc2OCC)CC1	0.4	-0.68	55*	0.4	59*
O=C(N/N=C\c1ccc(CN(Cc2ccc(Cl)cc2)S(=O)(=O)c2ccccc2)o1)C(=O)Nc1ccc(F)cc1	0.2	·	76*	0.2	82*
COc1ccc(-c2noc(CCC(=O)N3CCN(c4cccc(C(F)(F)F)c4)CC3)n2)cc1	0.3	-4.8*	83*	0.2	70*
CCC1CCCCN1C1Sc2ccc(C(=O)OC)cc2NC1=O (stereo not drawn)	0.7	-1.3	12	0.9	34
CC(C)OC(=O)CSc1nnc(-c2ccccn2)n1-c1ccccc1	0.9	-0.29	6	0.9	12
O=C(CCC1CCCCC1)Nc1c2c(nn1-c1ccc(F)cc1)CS(=O)C2 (stereo not drawn)	0	-1.1	22	0.8	98*
C/C(Cl)=C/Cn1c(NCCCn2ccnc2)nc2c1c(=O)[nH]c(=O)n2C	0.5	0.35	90*	0.1	52*
Cc1ccc2nc3c(nc2c1)-c1ccccc1C3=O	1.1	0.014	4	1	-7
Cn1c(-c2ccccc2)cnc1SCc1nc2ccccc2c(=O)[nH]1	0	0.64	21	0.8	100*
CCCCOC(=O)Nc1ccc(C)c(Cl)c1	0.8	·	11	0.9	25
O=C(CCNS(=O)(=O)c1cccc2nsnc12)NCCc1ccccc1	0.5	-1.2	-18	1.2	52*
CN1CCN(Cc2c(O)ccc3occ(C(=O)c4ccccc4)c23)CC1	0	0.95	8	0.9	99*
Cc1cc(S(=O)(=O)NC2CCCC2)ccc1F	0.7	1.2	12	0.9	26
CCN1CCN(c2ncnc3c2oc2nc(C(C)C)c4c(c23)CCC4)CC1	0.9	·	12	0.9	10
COc1cc(-c2nc3cnccn3c2Nc2c(C)cccc2C)ccc1O	0	0.03	53*	0.5	99*
CCCn1nnnc1SCC(=O)NCc1cccs1	0.3	0.34	-6	1.1	73*
O=C(CSc1ncnc2c1oc1ccccc12)NC1CCCCC1	0.3	-0.86	72*	0.3	72*
NC(=O)c1cnccn1	·	-0.31	·	·	·
CCCC(C)NC(=O)c1ccc(C2SCC(=O)N2Cc2ccco2)cc1 (stereo not drawn)	0.8	1.8	13	0.9	18
Cc1noc(/C=C/c2ccco2)c1S(=O)(=O)N1CCC(C(=O)NC(C)c2ccccc2)CC1 (stereo not drawn)	0.9	-2.3	30	0.7	7
CCCN(CCC)S(=O)(=O)c1cccc(C(=O)Nc2ccc3c(c2)OCO3)c1	0.6	·	63*	0.4	43
CCN(CC)CCCNS(=O)(=O)c1ccc(OC)cc1	1	-2.7	7	0.9	3
CCC1Oc2ccc(C)cc2N(CC(=O)NCC2COc3ccccc3O2)C1=O (stereo not drawn)	0.1	-5.2*	38	0.6	93*
CN(C)C(=O)N1CCCC(C(=O)NCCc2ccccc2)C1 (stereo not drawn)	0.8	0.51	9	0.9	22
SMILES	CYP2C19 act	Cav3 T inh	CYP2C9 inhib	CYP2C9 activ	CYP2C19 inhib
Cc1nc2ccccc2c2oc(C(=O)Nc3ccc4c(c3)OCCO4)cc12	1	-0.096	4	1	-2
O=c1c2c(C(F)(F)F)cc(C(F)(F)F)nc2[nH]n1-c1ccccc1	1	-1.5	84*	0.2	2
NC(=O)C1(N2CCCCC2)CCN(C(=O)CCCn2c(=O)[nH]c3ccsc3c2=O)CC1	1	-0.22	30	0.7	-2
Cc1noc(C)c1COC(=O)CCCc1nc2ccccc2s1	0.6	-0.23	51*	0.5	41
O=C(c1ccc(Cl)s1)N1CCN(c2nc3ccccc3s2)CC1	0.8	-1.9	14	0.9	17
CC1CCCN(c2nc3ccccc3nc2C(C#N)S(=O)(=O)c2cccs2)C1 (stereo not drawn)	1	-5.9*	75*	0.3	3
CCOc1ccccc1C1CC(=O)Nc2cc3c(cc21)OCO3 (stereo not drawn)	0	-2.6	66*	0.3	98*
CCC(C)NC(=O)c1cnn2c1NC(c1ccc3c(c1)OCO3)CC2C(F)(F)F (stereo not drawn)	1	1.5	2	1	-1
COc1ccccc1C(CC(N)=O)c1ccco1 (stereo not drawn)	1.1	-0.84	-44	1.4	-14
CC(C)CN1CN(S(=O)(=O)c2cccs2)c2nc3ccccc3nc21	0.9	0.98	9	0.9	10
O=C(COc1ccc(S(=O)(=O)NC2CCCCC2)cc1)Nc1ccc2c(c1)OCCO2	0.6	-3	80*	0.2	44
CCOc1ccc(NC(=O)c2ccccc2NC(=O)CN(C)CC(=O)Nc2ccc(C)cc2)cc1	0.1	1	97*	0	94*
CCS(=O)(=O)N1CCCC(C(=O)NCCN(C)Cc2ccccc2)C1 (stereo not drawn)	1	0.54	0	1	-1
Cc1ccc(-n2c(-c3ccncc3)nnc2-c2cccs2)cc1	·	-0.45	·	·	·
COC(=O)C1=C(C(=O)OC)SC(=C2C(=S)C(C)(C)N(C(=O)C3CC3)c3ccccc32)S1	0.3	-2.3	78*	0.2	69*
O=C(NCC(=O)N1CCCC1)c1cccs1	1.1	1.6	-8	1.1	-9
COc1ccc(N(CC(=O)NCc2ccco2)S(C)(=O)=O)cc1Cl	0.3	0.25	-20	1.2	66*
CCOC(=O)c1sc2c(c1C)C(c1cccs1)C1=C(CCCC1=O)N2 (stereo not drawn)	0.9	-0.41	46	0.5	10
CCCCCc1ccc(S(=O)(=O)NCCc2ccncc2)cc1	0	-2	97*	0	100*
CC(C)CCNC(=O)c1cccc(C(=O)NCCC(C)C)c1	0.9	-0.013	37	0.6	8
O=C(c1ccccc1)c1ccc(N2CCOCC2)c(F)c1	0.3	-1.4	9	0.9	67*
COc1cccc(NC(=O)Cc2ccccc2)c1	0.1	0.17	31	0.7	94*
Fc1ccccc1CSc1nc2ncccc2[nH]1	0.3	2.3	36	0.6	66*
CCn1nc(C)cc1-c1n[nH]c(=S)n1N	1.1	0.12	6	0.9	-15
O=C(N/N=C/C=C/c1ccccc1)c1cnccn1	1	0.2	-8	1.1	-2
Cc1ccnc(NS(=O)(=O)c2ccc(NS(=O)(=O)c3cccs3)cc2)n1	·	0.43	·	·	·

From PubChem
